# Experimental data taken from PubChem BioAssay (EPA / NIEHS).
# Values joined by “and” are separate entries in the source; they are usually repeats but may differ in a detail not shown here. Equal values may be shown once. A structure can be active in one record and inactive in another. Active and inactive are the calls of the source. How the source made its calls: active means hit-call score of the fitted dose curve at least 0.9, where 1 is the maximum; inactive means score below 0.9.
# Legend:
# CD40, CD40 (gene 958) = test: BSK_LPS_CD40: BioMAP Diversity Plus: LPS Assay for CD40 Biomarker Activity (AID 2283076); details: primary human HUVEC with PBMC; actives raise or lower the signal
# Outline: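 HUVEC plus PBMC co-culture stimulated with LPS; CD40 quantified by ELISA 24 h after compound dosing. Fitting was bidirectional relative to DMSO. SRB staining of parallel cultures flagged overt cytotoxicity.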
# [1] = read-out: E-selectin (Homo sapiens) (UniProt P16581); test: BSK_LPS_Eselectin: BioMAP Diversity Plus: LPS Assay for Eselectin Biomarker Activity (AID 2283077); details: primary human HUVEC with PBMC; actives raise or lower the signal
# Outline: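 Human umbilical vein endothelial cells co-cultured with PBMC under LPS stimulation; cell-surface E-selectin measured by ELISA 24 h after dosing. Change in either direction versus DMSO, with SRB total-protein staining in parallel cultures for cytotoxicity.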
# [2] = read-out: Interleukin-8 (IL8), CXCL8 (gene 3576); test: BSK_LPS_IL8: BioMAP Diversity Plus: LPS Assay for Interleukin-8 (IL8) Biomarker Activity (AID 2283078); details: primary human HUVEC with PBMC; actives raise or lower the signal
# Outline: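 Human umbilical vein endothelial cells co-cultured with PBMC, LPS-stimulated, exposed to compound for 24 h. IL-8 quantified by ELISA; fitted in both directions against DMSO, with SRB total-protein staining of parallel cultures for cytotoxicity.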
# [3] = BSK_LPS_SRB: Viability Assessment in the BioMAP Diversity Plus: LPS Assay (AID 2283079); details: primary human HUVEC with PBMC;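 further: total protein by sulforhodamine B absorbance as a cytotoxicity measure; measured one day after compound addition; fitted in both directions against DMSO so loss or gain of signal counts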
# Outline: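 Co-culture of human umbilical vein endothelial cells and PBMC, read 24 h after dosing. Total protein by 0.1% SRB staining after 10% TCA fixation, absorbance at 560 nm; bidirectional fit against DMSO.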
# [4] = read-out: Interleukin-1 alpha (IL1a), IL1A (gene 3552); test: BSK_LPS_IL1a: BioMAP Diversity Plus: LPS Assay for Interleukin-1 alpha (IL1a) Biomarker Activity (AID 2283080); details: primary human HUVEC with PBMC; actives raise or lower the signal
# Outline: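 Human umbilical vein endothelial cells co-cultured with PBMC and stimulated with LPS; IL-1a measured by ELISA 24 h after dosing. Bidirectional fitting against DMSO; cytotoxicity checked by SRB staining in parallel cultures.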
# [5] = read-out: Monocyte Chemoattractant Protein-1 (MCP1), CCL2 (gene 6347); test: BSK_LPS_MCP1: BioMAP Diversity Plus: LPS Assay for Monocyte Chemoattractant Protein-1 (MCP1) Biomarker Activity (AID 2283081); details: primary human HUVEC with PBMC; actives raise or lower the signal;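 on AC50: secreted MCP-1 protein quantified by ELISA in culture supernatant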
# Outline: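 Human umbilical vein endothelial cells co-cultured with PBMC, LPS-stimulated; secreted MCP-1 measured by ELISA 24 h after compound addition. Bidirectional curve fitting against DMSO baseline; SRB total-protein staining in parallel cultures for cytotoxicity.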
# [6] = BSK_LPS_PGE2: BioMAP Diversity Plus: LPS Assay for Prostaglandin E2 (PGE2) Biomarker Activity (AID 2283082); details: primary human HUVEC with PBMC; actives raise or lower the signal;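 on AC50: secreted prostaglandin E2 measured by ELISA in LPS-stimulated co-culture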
# Outline: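 HUVEC plus human PBMC co-culture stimulated with LPS; secreted PGE2 quantified by ELISA 24 h after chemical dosing. Activity fitted bidirectionally against DMSO baseline; parallel SRB staining (0.1% SRB after 10% TCA fixation, 560 nm) flags overt cytotoxicity.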
# [7] = read-out: Macrophage colony-stimulating factor (MCSF), CSF1 (gene 1435); test: BSK_LPS_MCSF: BioMAP Diversity Plus: LPS Assay for Macrophage colony-stimulating factor (MCSF) Biomarker Activity (AID 2283083); details: primary human HUVEC with PBMC; actives raise or lower the signal
# Outline: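 HUVEC–PBMC co-culture, M-CSF measured by ELISA 24 h after chemical dosing. Fitted in both directions relative to DMSO as negative control; overt cytotoxicity assessed by SRB total-protein staining in parallel cultures.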
# [8] = read-out: Tissue Factor, F3 (gene 2152); test: BSK_LPS_TissueFactor: BioMAP Diversity Plus: LPS Assay for Tissue Factor Biomarker Activity (AID 2283084); details: primary human HUVEC with PBMC; actives raise or lower the signal
# Outline: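 Human umbilical vein endothelial cells co-cultured with PBMC were dosed with compound. Cell-surface CD142 was measured by ELISA 24 h later. Activity was fitted bidirectionally against DMSO, with SRB total-protein staining in parallel cultures for cytotoxicity.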
# [9] = read-out: Tumor necrosis factor (Homo sapiens) (UniProt P01375); test: BSK_LPS_TNFa: BioMAP Diversity Plus: LPS Assay for Tumour Necrosis Factor alpha (TNFa) Biomarker Activity (AID 2283085); details: primary human HUVEC with PBMC; actives raise or lower the signal;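 on AC50: TNFa protein level quantified by ELISA in the co-culture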
# Outline: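 Human umbilical vein endothelial cells co-cultured with PBMC and stimulated with LPS. TNFa was measured by ELISA 24 h after chemical dosing, fitted bidirectionally relative to DMSO.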
# Sequence of Tumor necrosis factor (Homo sapiens) (P01375 whole entry, looked up): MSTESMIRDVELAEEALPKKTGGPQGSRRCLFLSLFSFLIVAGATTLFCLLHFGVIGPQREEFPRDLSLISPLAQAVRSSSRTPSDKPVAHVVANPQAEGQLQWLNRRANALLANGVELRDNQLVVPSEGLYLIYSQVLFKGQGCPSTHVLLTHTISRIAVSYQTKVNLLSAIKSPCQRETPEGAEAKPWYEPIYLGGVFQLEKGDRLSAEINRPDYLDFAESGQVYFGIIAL
# Sequence of E-selectin (Homo sapiens) (P16581 whole entry, looked up): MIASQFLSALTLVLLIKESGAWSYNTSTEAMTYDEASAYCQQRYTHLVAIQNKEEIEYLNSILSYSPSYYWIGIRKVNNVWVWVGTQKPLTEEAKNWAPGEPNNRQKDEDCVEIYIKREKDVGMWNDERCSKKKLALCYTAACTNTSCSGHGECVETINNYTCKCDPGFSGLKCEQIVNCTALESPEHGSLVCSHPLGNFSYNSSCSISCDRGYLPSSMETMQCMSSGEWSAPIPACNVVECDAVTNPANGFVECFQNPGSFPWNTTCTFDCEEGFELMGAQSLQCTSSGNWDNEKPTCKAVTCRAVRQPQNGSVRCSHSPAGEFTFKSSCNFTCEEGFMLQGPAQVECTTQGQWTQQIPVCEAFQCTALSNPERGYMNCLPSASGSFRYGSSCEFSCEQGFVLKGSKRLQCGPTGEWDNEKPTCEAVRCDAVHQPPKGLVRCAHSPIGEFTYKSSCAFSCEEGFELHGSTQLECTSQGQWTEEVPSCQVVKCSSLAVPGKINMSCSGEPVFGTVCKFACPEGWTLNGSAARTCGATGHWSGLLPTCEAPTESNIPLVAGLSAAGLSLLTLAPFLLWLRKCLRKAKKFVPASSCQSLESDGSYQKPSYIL
Compound,"outcome (CD40, CD40 (gene 958))",outcome [1],outcome [2],outcome [3],outcome [4],outcome [5],outcome [6],outcome [7],outcome [8],outcome [9],"AC50 (CD40, CD40 (gene 958))",AC50 [2],AC50 [3],AC50 [4],AC50 [7],AC50 [9],AC50 [5],AC50 [1],AC50 [8],AC50 [6]
CCOc1nc(F)cc2nc(S(=O)(=O)Nc3c(Cl)cccc3C(=O)OC)nn12,inactive,inactive,inactive,inactive,inactive,inactive,inactive,inactive,inactive,inactive,,,,,,,,,,
O=C(Nc1ccccc1SSc1ccccc1NC(=O)c1ccccc1)c1ccccc1,,inactive,,,,inactive,inactive,,inactive,,4.75 µM (active),5.19 µM (active),5.31 µM (active),2.65 µM (active),5.44 µM (active),5.18 µM (active),,,,
C=CCOc1c(Br)cc(Br)cc1Br,inactive,inactive,inactive,inactive,inactive,,inactive,inactive,inactive,inactive,,,,,,,0.054 µM (active),,,
CCCCCCCCc1ccc(Nc2ccc(CCCCCCCC)cc2)cc1,inactive,inactive,inactive,inactive,inactive,inactive,inactive,inactive,inactive,inactive,,,,,,,,,,
CCCCC(CC)COC(=O)c1ccccc1O (stereo unspecified),,inactive,inactive,inactive,inactive,inactive,inactive,inactive,inactive,inactive,18.6 µM (active),,,,,,,,,
O=C1CCCN1CCO,inactive,inactive,inactive,inactive,inactive,inactive,inactive,inactive,inactive,inactive,,,,,,,,,,
CCCCC/C=C\C/C=C\CCCCCCCC(=O)OC,,,,inactive,,,inactive,,,,20 µM (active),29.5 µM (active),,31.8 µM (active),32.5 µM (active),36.1 µM (active),37.1 µM (active),36.5 µM (active),20 µM (active),
C/C=C\C/C=C/CCCCCCCCOC(C)=O,,,,inactive,,,,,,,20 µM (active),34 µM (active),,35.1 µM (active),24.7 µM (active),32.4 µM (active),30.5 µM (active),30.9 µM (active),30.4 µM (active),35.5 µM (active)
C=C[Si](OC(C)=O)(OC(C)=O)OC(C)=O,inactive,inactive,inactive,inactive,inactive,inactive,inactive,inactive,inactive,inactive,,,,,,,,,,
C#CC1(O)CC[C@H]2[C@@H]3CCC4=CCCC[C@@H]4[C@H]3CC[C@@]21C (stereo partly specified),,,,,,,inactive,,,,20 µM (active),35 µM (active),20 µM (active),29.6 µM (active),29 µM (active),33.3 µM (active),35.7 µM (active),30.3 µM (active),31.2 µM (active),
CN1C(=O)N(C)C(O)C1O (stereo unspecified),inactive,inactive,inactive,inactive,inactive,inactive,inactive,inactive,inactive,inactive,1.5 µM (active),,,,,,,,,
CO[Si](OC)(OC)c1ccccc1,inactive,inactive,inactive,inactive,inactive,inactive,inactive,inactive,inactive,inactive,,,,,,,,,,
CCOC(=O)c1ccccc1C(=C1C=C(Br)C(=O)C(Br)=C1)c1cc(Br)c(O)c(Br)c1,,,,,,,,,,,20.9 µM (active) and 17.5 µM (active),23 µM (active) and 22.9 µM (active),20.6 µM (active) and 23.2 µM (active),17.8 µM (active) and 14.7 µM (active),18.7 µM (active) and 17.4 µM (active),19.1 µM (active) and 18.9 µM (active),20.8 µM (active) and 20.9 µM (active),21.2 µM (active) and 21.8 µM (active),18.2 µM (active) and 12.6 µM (active),19.1 µM (active) and 19 µM (active)
CC1OC1C1CCC2(C)OC2C1 (stereo unspecified),inactive,inactive,inactive,inactive,inactive,inactive,inactive,inactive,inactive,inactive,,,,,,,,,,
C=CC=CC=CCCCCC,inactive,inactive,inactive,inactive,inactive,inactive,inactive,inactive,inactive,inactive,,,,,,,,,,
CCO[Si](CCCN=C=O)(OCC)OCC,inactive,inactive,inactive,inactive,inactive,inactive,inactive,inactive,inactive,inactive,,,,,,,,,,
C=CC(=O)OCC(Br)CBr (stereo unspecified),,,,,,,inactive,,,,15.6 µM (active),12.5 µM (active),31 µM (active),18.3 µM (active),20 µM (active),11 µM (active),30 µM (active),20 µM (active),16.7 µM (active),
CCCCNc1ccc(NCCCC)c2c1C(=O)c1ccccc1C2=O,inactive,inactive,inactive,inactive,inactive,inactive,inactive,inactive,inactive,inactive,,,,,,,,,,
